A selection: hits, their analogues and other compounds. The true share with any hit is near 2.4%.
Cruzain noTriton: blocks cruzain activity in detergent-free assay. purified cruzain, Z-FR-AMC fluorescence, no detergent. Potency, µM, for the others: max response, negative = inhibition, actives largely listed as inhibitors. actives 2.3% (n = 200,000). AID 1476;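 further: plate controls were enzyme without inhibitor for no effect and buffer without enzyme for full effect; nearly all actives have a fitted effect of over 40% in size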
Target sequence (P25779 123-467 limits assumed): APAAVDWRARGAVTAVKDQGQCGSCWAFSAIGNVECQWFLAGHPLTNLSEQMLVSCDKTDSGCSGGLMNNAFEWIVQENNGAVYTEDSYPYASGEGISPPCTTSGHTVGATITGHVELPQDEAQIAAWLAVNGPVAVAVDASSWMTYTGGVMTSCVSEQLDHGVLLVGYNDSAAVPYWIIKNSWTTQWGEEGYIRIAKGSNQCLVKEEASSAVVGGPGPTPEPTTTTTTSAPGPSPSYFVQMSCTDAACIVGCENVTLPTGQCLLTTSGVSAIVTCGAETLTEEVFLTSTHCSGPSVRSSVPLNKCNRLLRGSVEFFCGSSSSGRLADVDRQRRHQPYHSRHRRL
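Detergent-free condition (0.00005% Triton X-100) in acetate buffer pH 5.5 with DTT. 1.5 nM enzyme and compound were pre-mixed 15 min, then 2 uM Z-FR-AMC substrate added; reaction progress from fluorescence change between first and third reads (60 s).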
Cruzain inh Det: blocks cruzain activity in presence of Triton detergent; P25779; purified cruzain, Z-FR-AMC fluorescence, 0.01% Triton; Potency, µM, without a hit: max response, negative = inhibition, actives largely listed as inhibitors; actives 0.43% (n = 200,000); AID 1478;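 further: plate controls were neutral wells for no effect and buffer without enzyme for full effect; nearly all actives have a fitted effect of over 40% in size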
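Read-out: AMC fluorescence (360 nm excitation, 450 nm emission), four reads over 2 min, first-to-third difference used. Conditions: cruzain 1.5 nM, Z-FR-AMC 2 uM, pH 5.5 acetate, 5 mM DTT, 0.01% Triton X-100.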
An asterisk follows results filed as active; ? = inconclusive. The call rests on the fitted dose curve; in most records, active means well fitted curve in the direction sought with a large enough effect; inconclusive means small, poorly fitted or top-dose-only effect, or another doubt; inactive means no such curve, though single readings can be large; an effect the other way counts as inactive or inconclusive. Potency means the concentration at half of the fitted maximal effect.

SMILES	Cruzain noTriton	Cruzain inh Det
Cc1ccc(Cn2c(SCC(C)C)nc3c2c(=O)[nH]c(=O)n3C)cc1	10µM*	1%
COc1ccc(NC(=O)N2CCOc3ccc(Cl)cc32)cc1	12%	-7%
CCN1CC=C2C(C#N)=C(N)C(C#N)(C#N)C(CCc3ccccc3)C2C1 (stereo not drawn)	6.3µM*	14µM*
CC(=O)c1cccc(NC(=O)c2ccc3c(c2)N(Cc2ccc(C)cc2)CCS3)c1	13µM*	-13%
O=C(c1ccc2c(c1)OCCO2)N(Cc1cccnc1)c1nc2ccc(F)cc2s1	-4%	3%
O=C(Nc1ccc(Cl)cc1)Nc1nnc(Cc2ccc([N+](=O)[O-])cc2)s1	7.9µM*	-2%
CN1CCN(c2ccccc2NC(=O)c2ccc(-c3ccc(Cl)cc3Cl)o2)CC1	1%	-20%
N=C(N)c1ccccc1	-11%	4%
CC(C)c1ccc(NS(=O)(=O)c2ccc3[nH]cc(C(=O)NCCc4ccccc4)c(=O)c3c2)cc1	7%	1%
COc1cccc(NC(=O)Nc2nnc(-c3ccccc3SCc3ccccc3)s2)c1	3.2µM*	5%
COc1ccc(C(=S)N2CCNCC2)cc1	-4%	-5%
CCOC(=O)C1=C(C)N=c2s/c(=C\c3cc(OC)c(OC)c(OC)c3)c(=O)n2C1/C=C/c1ccccc1 (stereo not drawn)	13%	-3%
N#C[C@H]1[C@H](c2ccccc2)[C@](C#N)(C(=O)c2ccccc2)[C@@H]2C=Cc3ccccc3N21	25µM*	-4%
CN1CCN(c2ncc3nc(-c4ccc(F)cc4)c(=O)n(Cc4cccs4)c3n2)CC1	-6%	-3%
COC(=O)c1ccc(-c2nc3ccc(C)cc3o2)cc1	13%	-2%
Cc1nn(-c2ccccc2Cl)c(Cl)c1/C=N/Nc1nc2ccccc2s1	13µM*	-2%
O=C(O)CNC(=O)c1ccc(S(=O)(=O)N2CCOCC2)cc1	6%	5%
Cc1ccc(OCC(=O)NC(=S)Nc2ccc3c4c(cccc24)CC3)cc1	?	-12%
COc1cc2c(cc1NC(=O)c1cccc([N+](=O)[O-])c1)oc1ccccc12	16µM*	-1%
O=C1CCCC2CCCCN12 (stereo not drawn)	-3%	3%
CCc1ccccc1NC(=O)Cn1nc(N2CCN(c3ccccc3OC)CC2)ccc1=O	?	-2%
O=C(Nc1nc(-c2cc3ccccc3oc2=O)cs1)c1ccco1	-5%	-7%
CC(=O)Nc1ccc2nc3c(=O)[nH]c(=O)[nH]c3nc2c1	11%	-7%
O=S(Cc1cc(Oc2ccccc2)nc(-c2ccccc2)n1)c1ccccc1 (stereo not drawn)	-4%	-5%
CC(C)c1ccc(NC(=O)c2ccc(NC(=O)CCS(=O)(=O)c3cccs3)cc2)cc1	32µM*	-4%
SMILES	Cruzain noTriton	Cruzain inh Det
Cc1ccc(C)n1-c1nnc(N2CCCC(C(=O)NCc3ccc(F)cc3)C2)s1 (stereo not drawn)	2%	-8%
CC(=O)Nc1nc(NC(C)=O)c2[nH]c(CO)nc2n1	8%	1%
CCc1nnc(NC(=O)CSc2nc(-c3ccccc3)cc(-c3ccc(F)cc3)c2C#N)s1	7.9µM*	3%
Cc1ccc(NCc2cccn2-c2nnc(N3CCCCCC3)s2)cc1	-9%	-4%
Cc1ccc(Nc2nc(C(N)=O)c(NC(=O)c3ccccc3Br)s2)cc1	?	-5%
CCCn1c(O)c(/C=C2\C=NN=C2c2ccccc2)sc1=S	5%	-7%
COc1cccc(NC(=O)CSC2=Nc3ccccc3C3=NC(CC(=O)NCCc4ccccc4)C(=O)N23)c1 (stereo not drawn)	?	-4%
COc1ccc(-c2nc3cnc(N(C)C)nc3n(CCC#N)c2=O)cc1	-1%	4%
COc1ccc(CC(=O)NCCS(=O)(=O)N2CCN(c3ccccc3F)CC2)cc1OC	1%	-1%
COc1cccc(-n2c(SCC(=O)Nc3cccc(C)c3)nc3c([nH]c4ccccc43)c2=O)c1	32µM*	0%
CCC/C=C(\CCC)C(NS(=O)(=O)c1ccc(Cl)cc1)c1ccccc1 (stereo not drawn)	-29%	-10%
O=C(O)CCN1C(=S)CSC1=S	-1%	4%
O=C(CC1Sc2ccccc2NC1=O)OCC(=O)N1CCc2ccccc21 (stereo not drawn)	?	-7%
Cn1c(CN2CCOCC2)nnc1SCC(=O)NCCc1ccccc1	2%	-1%
CCCNC(=O)c1c(NC(=O)C2COc3ccccc3O2)sc2c1CCCC2 (stereo not drawn)	20µM*	2%
CN(Cc1ccccc1)Cc1c(O)ccc2c(=O)c(-c3ccccc3)c(C(F)(F)F)oc12	-3%	-3%
COC(=O)c1ccc(/C=N/Nc2nc(-c3ccccc3)cs2)cc1	13µM*	-6%
Cc1cccc(-n2ncc3c(NNC(=O)c4ccccc4Cl)ncnc32)c1	3%	0%
CCOC(=O)N/N=C/c1c(C)nn(-c2ccccc2Cl)c1Cl	-2%	-4%
O=C1CC(SCc2nc3ccccc3[nH]2)C(=O)N1c1ccc(F)c(Cl)c1 (stereo not drawn)	16µM*	-19%
Cc1cccc(-c2nc3c(C#N)c[nH]n3c2NC2CCCCC2)c1	4%	-2%
O=C(CCSc1ccccc1)Nc1nc2c(s1)COc1ccccc1-2	32µM*	-7%
COc1cccc(NC(=O)C(Sc2nnc3ccccn23)c2ccccc2)c1 (stereo not drawn)	-5%	-3%
Cc1nnc(N/N=C/c2ccc(O)c([N+](=O)[O-])c2)[nH]c1=O	-3%	-4%
CCOc1cc(/C=N/NC(N)=O)cc(Br)c1OCC(=O)Nc1ccccc1C	?	-8%
SMILES	Cruzain noTriton	Cruzain inh Det
CC(=O)c1c(C)[nH]c(C(=O)Nc2nc(-c3ccc(-c4ccccc4)cc3)cs2)c1C	10µM*	-3%
COc1ccc(OC)c(N2Cc3cc(C)c(C)cc3C2)c1	16µM*	1%
COc1ccc(/C=N/NC(=O)c2cccc([N+](=O)[O-])c2)cc1OC(=O)c1ccc(C)cc1	-20%	8%
CN(C(=O)COC(=O)CNC(=O)c1sc2ccccc2c1Cl)c1ccccc1	7.9µM*	8.9µM*
COC(=O)c1ccc(Nc2nnc(-c3ccc(C)c(S(=O)(=O)N4CCN(C)CC4)c3)c3ccccc23)cc1	15%	-18%
Cc1ccc(S(=O)(=O)c2nc(-c3ccccc3F)oc2NCc2ccccc2)cc1	0%	-2%
CC(C)c1cccc(C(C)C)c1NC(=O)c1ccc(OCC(=O)NCc2ccccc2)cc1	7.9µM*	0%
N#C/C(=C\N1CCN(Cc2ccc3c(c2)OCO3)CC1)c1nc2ccccc2s1	32µM*	-4%
CN1CC[C@@]2(c3cccc(O)c3)Cc3nc4ccccc4cc3C[C@H]2C1	2%	-2%
CCCCCCCCC/C=C/CC1CC(=O)OC1=O (stereo not drawn)	?	-4%
O=C(Nc1nc(-c2ccccc2)c(-c2ccccc2)s1)c1ccc(S(=O)(=O)N2CCCCC2)cc1	4µM*	1%
O=C(Nc1nnc(N2CCCCCC2)s1)Nc1ccccc1C(F)(F)F	2%	-1%

Compound activity: PubChem, National Center for Advancing Translational Sciences (NCATS)
